“And” between values parts separate entries of the source, which are not always exact repeats. Equal values may be shown once. Screen size: about 360,000 compounds; about 7,500 (2.1%) were called active. Where a call stands in place of a potency, no number is given. Another 20% or so got no clear call; they are omitted. The call rests on the fitted dose curve; in most records, active means well fitted inhibition curve with a large enough effect; inconclusive means small, poorly fitted or top-dose-only effect, or effect the other way; inactive means flat fitted curve, though single readings scatter. The sample as a whole holds a higher share of actives than the screen did. Some structures have more than one record in an assay (separate samples or runs), and their calls can disagree.

The values that follow come from PubChem BioAssay AID504444 (National Center for Advancing Translational Sciences (NCATS), 2011).
Potency means the concentration at half of the fitted maximal effect.

A short description of this assay: Nrf2 qHTS screen for inhibitors. Further: nearly all actives have a fitted effect of over 60% in size. To be noted: A549 ARE-Fluc reporter, luciferase luminescence, 18-24 h; series mostly up to 46 µM. Put shortly:
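A549 ARE_Fluc cells, 5000/well, 5% FBS OPTI-MEM; compounds in dose-response, 18-24 h at 37 °C/5% CO2; CellTiter-Fluor viability read (Ex 405/Em 525), then BugLite luciferase luminescence = Nrf2 activity.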
Turning to `COc1cc2c(C(=O)O)c(C)n(C)c2c2ccccc12`, the Potency result is “inactive”.

Take `COc1cc(Cl)ccc1Nc1ncc(C(=O)N2CCN(c3ccccc3OC)CC2)c2ccccc12`: the activity change, negative = inhibition was 1.91% [at 9.27 µM] (inactive).

Regarding `Cc1ccc(S(=O)(=O)N2CCCC(C(=O)N3CCN(C)CC3)C2)cc1` (centres undefined), the Potency result is “inactive”.

For `COc1cc(OC)cc(C(=O)Nc2ccc(S(=O)(=O)Nc3cc(C)on3)cc2)c1`, the Potency entry is “inactive”.

In the case of `Cc1ccc(Cl)cc1N1CCN(C(=O)c2cn(C)c3ccc(S(=O)(=O)N(C)C4CCCCC4)cc3c2=O)CC1`, the Potency result is “inactive”.

As for `COc1ccc(Cl)cc1NC(=O)CN(C)CC(=O)Nc1ccc2c(c1)OCO2`, the Potency entry is “inactive”.

As for `O=C(CSc1nnc(CN2CCCC2)n1-c1ccc(F)cc1)c1ccc2c(c1)OCO2`, the Potency entry is “inactive”.

For `COc1cc2nc(SCc3ccc(F)cc3)n3nc(CCn4c(C)nc5ccccc54)nc3c2cc1OC`, the Potency result is “inactive”.

`COc1ccc(C(CNC(=O)c2cccc(NS(=O)(=O)c3ccc(C)c(F)c3)c2)N2CCCC2)cc1` (centres undefined): the Potency entry was “inactive”.

As to `COc1ccccc1-c1noc(CSc2nnc(-c3ccccc3)n2-c2ccc(C)c(C)c2)n1`, the Potency entry was “inactive”.

As for `Cc1ccccc1C(=O)N(Cc1ccc(N(C)C)cc1)CC1CCCO1` (centres undefined), the Potency result was “inactive”.

As for `Cc1n[nH]c(C)c1S(=O)(=O)N1CCCC(C(=O)Nc2ccc(Br)cc2)C1` (centres undefined), the Potency entry was “inactive and 14.6 µM (active)”.

Turning to `Oc1ccccc1N1CCN(c2ncnc3sc(-c4ccccc4)cc23)CC1`, the Potency result was “inactive”.

On to `CC(C)Cc1cc(C(=O)Nc2cc(Br)ccc2O)no1`, for which the Potency result is “inactive”.

Take `CCOC(=O)c1cc(=O)c2ccc(OCc3ccccc3)cc2o1`: the Potency result is “inactive”.

For `COc1ccc(C2=NC(c3ccncc3)=Nc3ccc(Br)cc3N2)cc1`, the Potency entry is “inactive”.

Turning to `CC[C@]12c3[nH]c4cc(CCC(=O)N(C)C)ccc4c3CCN1C(=O)[C@@H](CC(=O)NCC13CC4CC(CC(C4)C1)C3)C[C@@H]2C(=O)N1CCN(C(=O)C2CC2)CC1`, the Potency result is “inactive”.

On to `CCNS(=O)(=O)c1ccc(CCC(=O)N2CCN(c3ccc(OC)cc3)CC2)cc1`, for which the Potency result is “inactive”.

Turning to `COc1cccc(-c2nc(CS(=O)(=O)CC(=O)N3CCN(c4cc(C)ccc4C)CC3)c(C)o2)c1`, the Potency is 2.59 µM (active).

`CC1CCCN(C(=O)CN2C(=O)c3ccccc3S2(=O)=O)C1` (centres undefined): the Potency entry is “inactive”.

As for `COc1ccc(C(=O)Nc2c(Cl)cc(Cl)cc2C(=O)N2CCC(C)CC2)cc1`, the Potency result is “inactive”.

Consider `O=C(Cc1c(F)cccc1Cl)Nc1ncc([N+](=O)[O-])s1`, for which the Potency is 16.4 µM (active).

As to `COc1cc(C2c3c(oc4ccccc4c3=O)C(=O)N2c2nc(C)c(C)s2)ccc1O` (centres undefined), the Potency entry is “inactive”.

`Cc1ccc(O)c(NC(=O)CCS(=O)(=O)c2nc(-c3ccc4c(c3)OCO4)cc(C(F)(F)F)n2)c1`: the activity change, negative = inhibition was 8.08% [at 9.27 µM] (inactive).

Turning to `CCc1cc2c(-c3ccccc3)cc(=O)oc2c2c1OCN(Cc1ccc(C)cc1)C2`, the Potency result was “inactive”.

As for `C=CC(=O)Nc1ccc(Nc2ccnc(Nc3ccc(N4CCN(C)CC4)cc3)n2)cc1`, the Potency was 14.6 µM (active).

For the compound `CCOc1ccccc1NC(=O)Cn1nnc(C(=O)Nc2ccc(C)c(C)c2)c1N`, the Potency entry was “inactive”.

Consider `CN(C)C(=S)N=c1ssc(=S)n1Cc1ccco1`, for which the Potency entry is “inactive”.

On to `CCOc1ccc(NC(=O)CN(C)C(=O)c2cccc(S(=O)(=O)N3CCCC3)c2)cc1OCC`, for which the Potency entry was “inactive”.

Regarding `CCCc1nc2c(c(=O)c3ccccc3n2C)c(=O)n1C1CCCCCC1`, the Potency is 23.1 µM (active).

As for `O=C(c1cncc(Br)c1)N1CCN(c2ccc([N+](=O)[O-])cc2)CC1`, the Potency result was “inactive”.

As to `COc1cc(C(=O)NC2CCN(C)CC2)ccc1Nc1ncc2c(n1)N(C1CCC(O)CC1)CCC(=O)N2C` (centres undefined), the Potency entry was “inactive”.

With `COc1cc(NS(=O)(=O)c2ccc(NC(C)=O)cc2)cc(OC)c1`, the Potency is 5.8 µM (active).

As for `Cc1nn(Cc2ccc(F)cc2)c(C)c1NC(=O)c1cccnc1Cl`, the Potency entry was “inactive”.

For the compound `O=C(c1cc2cc(F)ccc2[nH]1)N1CCN(c2ccc(F)cc2)CC1`, the Potency entry is “inactive”.

Consider `CCCOc1ccc(Cc2c(Cl)nc(SC)nc2NC)cc1`, for which the Potency was 2.06 µM (active).

On to `CCOc1ccc(S(=O)(=O)Nc2ccc3oc4c(c3c2)CC(C)CC4)cc1` (centres undefined), for which the Potency entry was “inactive”.

As to `O=C(c1cc(COc2ccc(F)c(F)c2)on1)N1CCOCC1`, the Potency result is “inactive”.

Consider `COc1ccc(CC(=O)Nc2nc(-c3ccc(F)c(F)c3)cs2)cc1OC`, for which the Potency is 1.84 µM (active).

Consider `Cc1ccc(C)c(N2CCN(C(=O)C3CCC(CNS(=O)(=O)c4cccs4)CC3)CC2)c1` (centres undefined), for which the Potency was 18.4 µM (active).

Take `C#CCOCCOCCOCCNc1nc(N2CCN(C(=O)Cn3cc(CCO)nn3)CC2)nc(N2CCN(C(=O)[C@H](CCCCN)n3cc(CCCC)nn3)CC2)n1`: the Potency entry was “inactive”.

Take `Cc1ccc(-n2c(SCC(=O)N3c4ccccc4Sc4ccccc43)nnc2-c2ccncc2)cc1`: the Potency result was “inactive”.

Consider `O=C(O)c1ccc(CSc2nc3cccnc3n2Cc2cccc(F)c2)cc1`, for which the Potency entry is “inactive”.

For `COc1cccc(-c2ccc(C#N)c(SCC(=O)NCCc3ccc(Cl)cc3)n2)c1`, the Potency result is “inactive”.

Regarding `COc1cc2nc(NCC(C)c3ccccc3)n3nc(-c4ccccc4)nc3c2cc1OC` (centres undefined), the Potency result was “inactive”.

Consider `CCCCN(CC)CCCNC(=O)CS(=O)(=O)Cc1nc(-c2cccc(OC)c2)oc1C`, for which the Potency result is “inactive”.

As for `O=C(Cc1ccc(Br)cc1)N1CCN(c2ccccn2)CC1`, the Potency result is “inactive”.

With `COc1cc(C(=O)NCC2(c3ccccc3)CCCC2)ccc1OC(C)C`, the Potency entry is “inactive”.

Regarding `CC[C@]12c3[nH]c4cc(CCC(=O)N(C)C)ccc4c3CCN1C(=O)[C@@H](CC(=O)NCCCn1ccnc1)C[C@@H]2C(=O)N1CCN(C(=O)C2CC2)CC1`, the Potency entry was “inactive”.

Consider `CC1CCc2sc(C(=O)NCC(c3ccco3)N3CCCCC3)cc2C1` (centres undefined), for which the Potency entry is “inactive”.

Take `CC1CCCCN1CCCNc1ccc(C(CC(N)=O)NC(=O)c2ccccc2)cc1[N+](=O)[O-]` (centres undefined): the Potency result is “inactive”.

Regarding `COc1ccc(Br)cc1/C=N/Nc1ccc(S(=O)(=O)Nc2ccccc2C(=O)O)cc1[N+](=O)[O-]`, the Potency entry was “inactive”.

As for `O=C(NCCCNc1ccc([N+](=O)[O-])cc1Cl)c1ccccc1F`, the Potency result was “inactive”.

Consider `Oc1c(CN2CCCC2)cc(COCc2ccccc2)c2cccnc12`, for which the Potency is 16.4 µM (active).

As to `CCN(C(=O)c1ccc(Br)cc1)c1ccccc1`, the Potency result is “inactive”.

With `O=C(c1ccccc1)N1CCN(C(=O)c2cc3nc(-c4ccccc4)cc(C(F)(F)F)n3n2)CC1`, the Potency was 25.9 µM (active).

In the case of `O=C(CSc1nc2ccccc2c(=O)n1CCCO)N1CCc2ccccc21`, the Potency entry was “inactive”.

Consider `O=C(CN1CCCSc2ccccc21)N1CCN(S(=O)(=O)c2ccccc2)CC1`, for which the Potency result was “inactive”.

Turning to `CCOC(=O)C1CCCN(C(=O)c2ccc3c(c2)sc2nc(-c4ccc(CC)cc4)cn23)C1` (centres undefined), the Potency entry was “inactive”.
